Data: ChEMBL document CHEMBL3433997, “St. Jude Leishmania screening dataset” (2016)

Legend:
Type in all cases: functional
[1] = target: Solute carrier family 2, facilitated glucose transporter member 1 (Homo sapiens) (UniProt P11166); test: ST_JUDE_LEISH: Cytotoxicity at 2uM final concentration against transgenic Leishmania Mexicana promastigotes LmGLUT1 that are glucose transport deficient and complemented with the human glucose transporter GLUT1. Activity is measured by DNA content using SYBR green in vitro
Sequence of Solute carrier family 2, facilitated glucose transporter member 1 (Homo sapiens) (P11166 whole entry): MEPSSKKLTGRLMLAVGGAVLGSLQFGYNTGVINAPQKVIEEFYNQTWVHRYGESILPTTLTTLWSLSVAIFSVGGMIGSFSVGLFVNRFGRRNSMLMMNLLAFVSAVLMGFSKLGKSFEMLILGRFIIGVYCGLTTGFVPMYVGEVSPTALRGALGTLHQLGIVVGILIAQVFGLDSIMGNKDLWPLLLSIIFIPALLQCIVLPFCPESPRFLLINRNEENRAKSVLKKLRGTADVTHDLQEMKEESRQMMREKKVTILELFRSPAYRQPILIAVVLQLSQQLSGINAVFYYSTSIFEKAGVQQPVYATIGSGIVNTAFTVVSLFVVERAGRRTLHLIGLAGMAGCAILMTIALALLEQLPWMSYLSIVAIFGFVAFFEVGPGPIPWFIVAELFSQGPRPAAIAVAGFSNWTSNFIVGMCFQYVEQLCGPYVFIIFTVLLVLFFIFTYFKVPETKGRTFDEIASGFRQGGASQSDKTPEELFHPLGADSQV

[2] = target: Hexose transporter 1 (Plasmodium falciparum) (UniProt O97467); test: ST_JUDE_LEISH: Cytotoxicity at 2uM final concentration against transgenic Leishmania Mexicana promastigotes LmPfHT that are glucose transport deficient and complemented with the Plasmodium falciparum hexose transporter. Activity is measured by DNA content using SYBR green in vitro
[3] = target: Glucose transporter (Leishmania mexicana) (UniProt O61059); test: ST_JUDE_LEISH: Cytotoxicity at 2uM final concentration against transgenic Leishmania Mexicana promastigotes LmGT2 that are glucose transport deficient and complemented with the L. Mexicana glucose transporter 2. Activity is measured by DNA content using SYBR green in vitro

With `COc1ccc(F)cc1-c1ccc(C(=O)N2CCCN(c3ccc(C(F)(F)F)cn3)CC2)cc1` the inhibition [1] was 2.4%, the inhibition [2] was 1.75% and the inhibition [3] was 4.03%.
Work on `Oc1ccc(CCNCCCCCCNCCc2ccc(Cl)cc2)c(Cl)c1O` yielded an inhibition [1] of -2.47%, an inhibition [2] of -4.06% and an inhibition [3] of -1.17%.
Work on `O=C(Nc1cc(C(F)(F)F)cc(C(F)(F)F)c1)N1CCC(CCN2CCC(c3c[nH]c4ccccc34)CC2)CC1` yielded an inhibition [1] of 5.87%, an inhibition [2] of 4.12% and an inhibition [3] of 4.71%.
`CCCCCCN1CCC(NCc2cccc(C(F)(F)F)c2)CC1` showed an inhibition [1] of 9.06%, an inhibition [2] of 12.2% and an inhibition [3] of 6.27%.
With `CCNc1cc(-c2cccc(OC)c2)nc(Nc2ccc(F)cc2)n1` the inhibition [1] was 7.43%, the inhibition [2] was 7.1% and the inhibition [3] was 2.87%.
